Compound activity as filed in PubChem BioAssay.
IMPase inh = IMPase inhibition in cells | P97697 | CHO-M1 cells, IP1 accumulation, HTRF TR-FRET ratio | inhibition (IP1 accumulation), % at 46.1 µM | 120,000 tested, under 10 active; active = well fitted curve in the direction sought with a large enough effect in the signal ratio, not every such curve was filed as active; inconclusive = small, poorly fitted or top-dose-only effect, or a change in a side signal; inactive = no such curve, though single readings can be large or run the other way; the % refers to the signal ratio;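 also: cells stimulated with carbachol in lithium chloride buffer; plate controls were DMSO basal wells for no effect and reference inhibitor wells for full effect; higher means more IMPase inhibition seen as more IP1 and lower FRET ratio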
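CHO-M1, 2000 cells/well, cultured 16–30 h; cpd up to 46 uM; carbachol (50 uM solution, stimulation buffer w/ 50 mM LiCl, pH 7.4), 30 min 37C; IP-One TR-FRET, 10 min RT; Ex 320/Em 665, 620; Hill-fit AC50.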
HPGD inh = blocks human HPGD enzyme activity. Potency, µM, without a hit: top-dose activity change, negative = inhibition, hits mostly inhibitors. AID 894. 4.3% of 150,000 active. P15428. purified HPGD, NADH fluorescence kinetic, PGE2 substrate; active = well fitted inhibition curve with a large enough effect, not every such curve was filed as active; inconclusive = small, poorly fitted or top-dose-only effect, or another doubt; inactive = no such curve, though single readings can be large or run the other way; also: potency is read from the fitted curve at half-maximal effect
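NADH formation kinetics: reaction with 30 uM PGE2 and 1 mM NAD+ (final), 20 nM enzyme, Tris-HCl pH 8 with Tween 20, after 15 min compound preincubation at room temperature. Fluorescence change, last versus first of five reads.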
ALDH1A1 block = inhibitors of human aldehyde dehydrogenase 1A1 | P00352 | 7.3% of 220,000 active | Purified ALDH1A1, NADH fluorescence, propionaldehyde substrate | AID 1030 | Potency, µM (top dose mostly 75.3 µM), for the others: at the highest dose activity, negative = inhibition, usual class: inhibitors; active = well fitted inhibition curve with a large enough effect, not every such curve was filed as active; inconclusive = small, poorly fitted or top-dose-only effect, or another doubt; inactive = no such curve, though single readings can be large or run the other way;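 also: potency is read from the fitted curve at half-maximal effect; plate controls were no enzyme wells and a reference inhibitor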
ALOX12 inhib = inhibitors of human 12-lipoxygenase (ALOX12). purified 12-hLO, xylenol orange hydroperoxide absorbance. Potency, µM (highest dose often 57.1 µM), inactives show at the top dose activity change, negative = inhibition, most hits filed as inhibitors. AID 1452. 0.12% of 150,000 active. P18054; also: potency is read from the fitted curve at half-maximal effect; nearly all actives have a fitted effect of over 55% in size
Target sequence (P18054 whole entry, looked up): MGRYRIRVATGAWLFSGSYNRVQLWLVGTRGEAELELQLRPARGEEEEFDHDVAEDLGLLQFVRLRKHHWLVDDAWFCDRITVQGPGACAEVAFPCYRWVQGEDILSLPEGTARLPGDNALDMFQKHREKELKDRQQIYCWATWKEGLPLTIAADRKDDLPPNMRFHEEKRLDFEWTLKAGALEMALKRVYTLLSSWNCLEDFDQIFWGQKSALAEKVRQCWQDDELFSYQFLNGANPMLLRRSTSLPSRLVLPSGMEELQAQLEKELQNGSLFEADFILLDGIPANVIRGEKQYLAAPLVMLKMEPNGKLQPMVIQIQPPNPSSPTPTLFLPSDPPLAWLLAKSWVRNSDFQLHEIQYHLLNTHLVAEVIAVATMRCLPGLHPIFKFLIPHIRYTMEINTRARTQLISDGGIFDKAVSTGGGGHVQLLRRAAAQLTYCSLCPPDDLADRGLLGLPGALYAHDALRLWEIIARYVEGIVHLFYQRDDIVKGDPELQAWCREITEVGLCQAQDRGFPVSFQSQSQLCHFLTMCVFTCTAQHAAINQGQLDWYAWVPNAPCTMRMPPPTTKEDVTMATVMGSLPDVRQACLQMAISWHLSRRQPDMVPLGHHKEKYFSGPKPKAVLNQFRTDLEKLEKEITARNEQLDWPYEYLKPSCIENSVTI
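Lipoxygenase turnover measured by absorbance at 573 and 405 nm after Fe-XO development. Human 12hLO 150 nM, arachidonate 40 uM, pH 7.0 Hepes buffer with detergent; 15 min compound preincubation, 30 min reaction.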
IMPase Li inh = IMPase inhibition in cells with lithium potentiation; CHO-M1 cells, IP1 TR-FRET (IP-One), carbachol + lithium; Potency, µM (titrated, usually from 59.4 µM), without a hit: top-dose activity, negative = IMPase inhibition, most hits filed as inhibitors; 0.35% of 210,000 active; AID 1457;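 also: IP1 builds up when IMPase is blocked and the TR-FRET signal falls; potency is read from the fitted curve at half-maximal effect; plate controls were basal vehicle for no effect and high inhibitor control for full effect; nearly all actives have a fitted effect of over 50% in size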
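CHO cells stably expressing M1 receptor (2000/well, cultured 16–30 h) treated 30 min at 37C with compound plus low lithium. Cytosolic IP1 by TR-FRET (665/620 ratio and 620 channel) after 10 min lysis; AC50 by Hill fit.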
PNC assembly inh = inhibitors of perinucleolar compartment assembly | AID 2417 | activity change (PNC), negative = inhibition, % at 10 µM | 3.1% of 140,000 active | PC3M PTB-GFP, PNC prevalence imaging, 16 h; active compounds read low;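 active = readout at or below -70, meaning at least 70% loss of cells showing the perinucleolar compartment, a nuclear body marking cancer cells; inconclusive = readout between -30 and a set limit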;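 also: plate controls were DMSO wells for no effect and camptothecin positive control wells for full effect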
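Read-out is percentage of cells bearing a perinucleolar compartment, from automated 20x imaging of fixed, Hoechst-stained PC3M PTB-GFP cells. Cells were seeded 4 h, then exposed 16 h to compound (23 nl of library stock) in duplicate plates.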
* hit, by the source's call; ? = inconclusive; . = no result shown; [ ] = another dose, or the depositor's remark. Rows were chosen to be rich in hits. Some 11% of all compounds tested hit in one or more screens of this group. Unless noted, calls follow the shape of the dose curve; as a rule, active = well fitted curve in the direction sought with a large enough effect; inconclusive = small, poorly fitted or top-dose-only effect, or another doubt; inactive = no such curve, though single readings can be large; an effect the other way counts as inactive or inconclusive. Unless noted, % is scaled to controls: 0 for no effect and ±100 for the full control effect.

SMILES	IMPase inh	HPGD inh	ALDH1A1 block	ALOX12 inhib	IMPase Li inh	PNC assembly inh
CC(C)[C@@H](CC(=O)N[C@@H]1CCNC[C@H]1C(=O)N[C@H](CC(=O)N[C@@H](CCC(=O)O)CC(=O)O)Cc1ccccc1)NC(=O)C[C@H](CO)NC(=O)[C@@H]1CCCC[C@H]1N	.	-4%	-1%	3%	10%	.
Cn1c(=O)c2c(nc(CN3CCN(Cc4ccccc4)CC3)n2Cc2cccc(Cl)c2)n(C)c1=O	6	5%	?	-8%	20%[38.3 µM]	-16
CN=c1nc(-c2ccccc2)n(-c2ccccc2)s1	14	-26%	1.4µM*	?	25%	.
CCc1cc2c(=O)n(Cc3ccco3)c(SCC(=O)NC3CCS(=O)(=O)C3)nc2s1 (stereo unspecified)	.	.	10µM*	.	2%	.
O=c1c(CCc2ccccc2)nc2cnc(N3CCNCC3)nc2n1CCc1ccccc1	.	?	?	6%	27%	.
Nn1cc(-c2ccccc2)nc1SCC(=O)Nc1ccc2c(c1)OCO2	-7	-17%	1.4µM*	-5%	2%	?
Cc1ccc(-c2nc3ncccc3o2)cc1NC(=O)c1ccccc1Br	9	.	.	.	.	.
Cc1ccc2c(c1)N(CC(=O)NCc1ccco1)C(=O)CO2	1	-3%	-1%	1%	11%	?
O=C(Oc1ccc2ccc(=O)oc2c1)c1cccs1	.	-9%	?	-1%	-24%	19
CN1CCc2c(sc3c2C(=O)NC(c2ccc(C(C)(C)C)cc2)N3)C1 (stereo unspecified)	-7	.	.	.	.	.
NC1=NC(=O)/C(=C/c2cn(CCC(=O)O)nc2-c2ccc(F)cc2)S1	-12	25µM*	-15%	-1%	0%	18
O=C(Cc1c(Cl)cccc1Cl)OCC(=O)N1CCN(C(=O)c2ccco2)CC1	.	.	32µM*	.	-1%	.
CC(=O)/C(=N/Nc1ccccc1)N1CCOCC1	6	-20%	-4%	2%	-3%	?
O=C(Nc1cccc(S(=O)(=O)N2CCOCC2)c1)C(c1ccccc1)N1CCCCC1 (stereo unspecified)	.	.	7.1µM*	.	12%	.
COCc1ccc(O)c2ncccc12	-3	-12%	3%	?	23%[38.3 µM]	-20
Cc1ccc(NC(=O)COc2ccc3oc4c(c3c2)CCCC4)c(C)c1	5	.	.	.	.	.
Cc1ccc(C)c(SCC(=O)NCc2ccco2)c1	-3	7.9µM*	?	0%	-5%[38.3 µM]	74
CCOC(=O)COc1c(Cl)cc(C2NC(=S)NC(c3ccccc3)=C2C(C)=O)cc1OC (stereo unspecified)	.	-4%	?	-14%	3%	101
CCOC(=O)C1=C(C)Nc2nnnn2C1c1ccccc1Cl (stereo unspecified)	-4	-11%	0.71µM*	-9%	-1%	-17
Cn1cccc1Cc1nnc(SCC(=O)N2CCCCCC2)n1CCc1ccccc1	0	-9%	25µM*	-1%	9%[38.3 µM]	-6
CN(C(=S)Nc1ccc(SC(F)F)cc1)c1ccc(O)cc1	18	-13%	6.3µM*	-27%	0%	13
O=C(NCC1COc2ccccc2O1)C1CCC(CNc2c(N3CCCCC3)c(=O)c2=O)CC1 (stereo unspecified)	1	14µM*	1%	-2%	-9%[38.3 µM]	?
Cc1ccc(S(=O)(=O)N[C@H]2COC(=O)[C@@H](C)COC(=O)[C@H](C)NC(=O)C/C=C\[C@H]2C)cc1	.	.	-8%[13.5 µM]	.	.	.
O=C1c2ccccc2C(=O)N1CCSc1ncn[nH]1	-8	-11%	8%	5%	-2%	11
COc1cccc(NC(=O)CC2Nc3cc(C)c(C)cc3NC2=O)c1 (stereo unspecified)	-3	.	.	.	.	.
SMILES	IMPase inh	HPGD inh	ALDH1A1 block	ALOX12 inhib	IMPase Li inh	PNC assembly inh
Oc1ccccc1C1=Nc2ccccc2N=C(c2ccco2)C1	10	-12%	-2%	0%	12%[38.3 µM]	-11
Cc1ccc(C(=O)NC(=S)NNC(=O)CC#N)cc1	.	.	0%	.	7%	.
CCOC(=O)C(C(=O)c1ccccc1)[C@H](CCc1ccccc1)NC(=O)OC (stereo partly specified)	.	-4%	-3%	.	14%	.
Cc1cccc(C(=O)N2CCCCCC2)c1	2	5µM*	13%	3%	27%[38.3 µM]	8
Cc1ccc(NC(=O)N2CCc3ccccc32)cc1	-4	-9%	0%	14%	-3%	-14
CCOC(=O)C12CC1/C(=N/O)c1ccccc1O2 (stereo unspecified)	.	-11%	-6%	.	12%	.
CCN1CCN(Cc2nc3c(c(=O)n(C)c(=O)n3C)n2Cc2ccccc2Cl)CC1	9	-11%	0%	0%	3%[38.3 µM]	-18
CCC(CC)C1C(C#N)=C(N)SC(N)=C1C#N	-1	-22%	?	-14%	2%	2
C=CCSc1nnc2c(n1)OC(c1c(C)[nH]n(-c3ccccc3)c1=O)Nc1ccccc1-2 (stereo unspecified)	-5	-12%	-15%	2%	5%[38.3 µM]	-24
CCOC(=O)c1ccc(Nc2nc3ccc(C(=O)c4ccccc4)cc3n3c(C)nnc23)cc1	22	.	.	.	.	.
O=C1OC(c2ccccc2)=C/C1=C\N1CCOCC1	5	-6%	11µM*	?	18%[38.3 µM]	?
Cc1ccc(S(=O)(=O)NN2C(=O)/C(=C/c3cccn3C)SC2=S)cc1	-2	-26%	-4%	-5%	-9%	39
COC(=O)c1cc(NC(=O)Cc2ccc(OC)cc2)cc(C(=O)OC)c1	-3	-15%	0.89µM*	3%	1%[38.3 µM]	-9
CCC/C(O)=C1\C(=O)CC(C)(C)CC1=Nc1ccc(OC)cc1OC	-4	-16%	-28%	-7%	7%[38.3 µM]	-139*
O=C(O)CCSc1nc2ccccc2s1	-8	?	25µM*	5%	17%[38.3 µM]	?
CC(C)C(=O)NC(=S)Nc1ccc(S(=O)(=O)NC(C)(C)C)cc1	7	?	?	-8%	50%[38.3 µM]	-107*
CN1CCN(c2ncc3nc(-c4ccccc4)c(=O)n(CCc4ccccc4)c3n2)CC1	.	.	?	.	20%	.
O=CN1CCN(C2CC(=O)N(c3ccc(Br)cc3)C2=O)CC1 (stereo unspecified)	-7	-9%	?	-3%	0%[38.3 µM]	-86*
CCc1ccc(NC(=O)N2c3ccccc3Sc3ccccc32)cc1	-1	.	.	.	.	.
Cc1ccccc1C1c2[nH]c3ccccc3c2CCN1C(=O)c1ccc(=O)n(C)n1 (stereo unspecified)	.	.	32µM*	.	19%	.
CNc1nc(-c2cccnc2)nc2ccccc12	.	.	0%	.	-1%	.
Cc1cccc(OCc2n[nH]c(=S)n2C2CCCCC2)c1	0	10µM*	?	-25%	3%	-13
O=C(CCC(=O)c1ccc(Cl)cc1)OCC(=O)c1ccccc1	-7	?	1%	1%	7%[38.3 µM]	57
